Reference: PubChem BioAssay (NCI)
Compounds without any hit were thinned out: in the full panel of roughly 83,000, 20% have a hit.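 A percent growth of 40 corresponds to 60% growth inhibition; 0 means no net growth; -100 means all cells died. Active threshold: below 10.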 A number with no mark means an inactive call. The source made the active and inactive calls.

Assays:
Experiment in all cases: NCI-60 one-dose screen, 48 h (100 = growth as untreated, 0 = no growth, -100 = all killed)
Settings in all cases: 10 µM unless noted
HCT-15 colon = tested on: HCT-15 colon
HT29 colon = tested on: HT29 colon
SNB-75 CNS = tested on: SNB-75 CNS
SNB-19 CNS = tested on: SNB-19 CNS
U251 CNS = tested on: U251 CNS
PC-3 prostate = tested on: PC-3 prostate
SK-MEL-5 melanoma = tested on: SK-MEL-5 melanoma
UACC-62 melanoma = tested on: UACC-62 melanoma
LOX IMVI melanoma = tested on: LOX IMVI melanoma
SK-MEL-28 melanoma = tested on: SK-MEL-28 melanoma

## OCCn1cc(-c2nc(-c3c[nH]c4ncccc34)cs2)c2ccccc21
HCT-15 colon
  growth: 55.9%
HT29 colon
  growth: 95%
SNB-75 CNS
  growth: 55.2%
SNB-19 CNS
  growth: 88.1%
U251 CNS
  growth: 78.9%
PC-3 prostate
  growth: 61.8%
SK-MEL-5 melanoma
  growth: 77.5%
UACC-62 melanoma
  growth: 69.9%
LOX IMVI melanoma
  growth: 77.7%

## Cc1nc2sc(C(=O)Nc3cccc(Br)c3)c(N)c2cc1C(O)c1ccccc1 (centres undefined)
HCT-15 colon
  growth: 21%
HT29 colon
  growth: 18.1%
SNB-75 CNS
  growth: 55.4%
SNB-19 CNS
  growth: 33.8%
U251 CNS
  growth: 11.1%
PC-3 prostate
  growth: 30.2%
SK-MEL-5 melanoma
  growth: 17.9%
UACC-62 melanoma
  growth: 26.2%
LOX IMVI melanoma
  growth: 48%

## C=CCn1c(SCC(=O)Nc2ccc(C(=O)/C=C/c3ccc(Cl)cc3)cc2)nnc1-c1ccc(Br)cc1
HCT-15 colon
  growth: 81.2%
HT29 colon
  growth: 67.5%
SNB-75 CNS
  growth: 75.6%
SNB-19 CNS
  growth: 77.8%
U251 CNS
  growth: 79.5%
PC-3 prostate
  growth: 68%
SK-MEL-5 melanoma
  growth: 82.7%
UACC-62 melanoma
  growth: 71%
LOX IMVI melanoma
  growth: 77.7%
SK-MEL-28 melanoma
  growth: 105%

## COC(=O)/C=C1/SC(=Nc2cccc(OC)c2)N(CCc2c[nH]c3ccc(O)cc23)C1=O
HCT-15 colon
  growth: 26.4%
HT29 colon
  growth: 92%
SNB-75 CNS
  growth: 71%
SNB-19 CNS
  growth: 54.3%
U251 CNS
  growth: 45.4%
PC-3 prostate
  growth: 46%
SK-MEL-5 melanoma
  growth: 63.6%
UACC-62 melanoma
  growth: 53.4%
LOX IMVI melanoma
  growth: 23.5%

## COC(=O)c1c(C)nc(C)c2c1C(=O)C(Br)=C(NCc1ccccc1)C2=O
HCT-15 colon
  growth: 11.6%
HT29 colon
  growth: 6.01% (active)
SNB-75 CNS
  growth: 100%
SNB-19 CNS
  growth: 41.7%
U251 CNS
  growth: 20.1%
PC-3 prostate
  growth: 16.1%
SK-MEL-5 melanoma
  growth: -96.5% (active)
UACC-62 melanoma
  growth: -10.8% (active)
LOX IMVI melanoma
  growth: 6.45% (active)

## CCN(CC)Cc1cc(C=C2C(=O)NC(=S)NC2=O)cc(OC)c1O
HCT-15 colon
  growth: 105%
HT29 colon
  growth: 108%
SNB-75 CNS
  growth: 99.1%
SNB-19 CNS
  growth: 98.6%
U251 CNS
  growth: 98.6%
PC-3 prostate
  growth: 102%
SK-MEL-5 melanoma
  growth: 106%
UACC-62 melanoma
  growth: 96.5%
LOX IMVI melanoma
  growth: 105%
SK-MEL-28 melanoma
  growth: 107%

## CCOC(=O)c1cc(C(=O)c2cc(OC)c(OC)c(OC)c2)n2ncccc12
HCT-15 colon
  growth: 24%
HT29 colon
  growth: 3.66% (active)
SNB-75 CNS
  growth: 34%
SNB-19 CNS
  growth: 38.9%
U251 CNS
  growth: 14.8%
PC-3 prostate
  growth: 21.1%
SK-MEL-5 melanoma
  growth: 25.9%
UACC-62 melanoma
  growth: 29.5%
LOX IMVI melanoma
  growth: 42.5%

## N=C(N)c1ccc(-c2ccc(-c3ccc(Cl)cc3Cl)s2)cc1
HCT-15 colon
  growth: -70.6% (active)
HT29 colon
  growth: 3.85% (active)
SNB-75 CNS
  growth: 88.5%
SNB-19 CNS
  growth: 10.9%
U251 CNS
  growth: -45.4% (active)
PC-3 prostate
  growth: 0.127% (active)
SK-MEL-5 melanoma
  growth: 89.3%
UACC-62 melanoma
  growth: 74.8%
LOX IMVI melanoma
  growth: -89.3% (active)

## O=C(CN1CCOCC1)Nc1nc(-c2cc3ccccc3oc2=O)cs1
HCT-15 colon
  growth: 104%
HT29 colon
  growth: 103%
SNB-75 CNS
  growth: 82.2%
SNB-19 CNS
  growth: 101%
U251 CNS
  growth: 98.7%
PC-3 prostate
  growth: 97.5%
SK-MEL-5 melanoma
  growth: 99.2%
UACC-62 melanoma
  growth: 92.5%
LOX IMVI melanoma
  growth: 95.6%

## CCCCn1c(=O)[nH]c(N)c([C@@H]2c3c([nH]c(=O)n(CCCC)c3=O)Oc3ccc4ccccc4c32)c1=O
HCT-15 colon
  growth: 6.62% (active)
HT29 colon
  growth: -44.2% (active)
SNB-75 CNS
  growth: 87.1%
SNB-19 CNS
  growth: 64.2%
U251 CNS
  growth: -20.7% (active)
PC-3 prostate
  growth: 24.4%
SK-MEL-5 melanoma
  growth: 67%
UACC-62 melanoma
  growth: 80.1%
LOX IMVI melanoma
  growth: -76.2% (active)

## C=CCN=c1sc2c(n1NC(=O)c1cc3ccc1CCc1ccc(cc1)CC3)C(=O)c1ccccc1C2=O
HCT-15 colon
  growth: -68.3% (active)
HT29 colon
  growth: 26.1%
SNB-75 CNS
  growth: -94.6% (active)
SNB-19 CNS
  growth: 4.59% (active)
U251 CNS
  growth: 0.221% (active)
PC-3 prostate
  growth: 0.37% (active)
SK-MEL-5 melanoma
  growth: -98.5% (active)
UACC-62 melanoma
  growth: -36% (active)
LOX IMVI melanoma
  growth: -80.3% (active)

## COc1ccc(C2CC(c3ccc(Nc4nc(Nc5ccccc5)nc(Nc5ccccc5)n4)cc3)=NN2C(C)=O)cc1 (centres undefined)
HCT-15 colon
  growth: 96.9%
HT29 colon
  growth: 101%
SNB-75 CNS
  growth: 89.8%
SNB-19 CNS
  growth: 88.7%
U251 CNS
  growth: 88.1%
PC-3 prostate
  growth: 86.4%
SK-MEL-5 melanoma
  growth: 83.5%
UACC-62 melanoma
  growth: 94.3%
LOX IMVI melanoma
  growth: 103%
SK-MEL-28 melanoma
  growth: 109%

## COc1cc2nc3cc([N+](=O)[O-])ccc3c(NCCNCC(C)O)c2cc1OC (centres undefined)
HCT-15 colon
  growth: 23.4%
HT29 colon
  growth: 2.64% (active)
SNB-75 CNS
  growth: -59.9% (active)
SNB-19 CNS
  growth: -10.4% (active)
U251 CNS
  growth: -25.3% (active)
PC-3 prostate
  growth: -38.6% (active)
SK-MEL-5 melanoma
  growth: -82.4% (active)
UACC-62 melanoma
  growth: -56.8% (active)
LOX IMVI melanoma
  growth: -35.7% (active)
SK-MEL-28 melanoma
  growth: -20% (active)

## COc1ccc(Nc2nnc(-c3ccc(OC)c(OC)c3)o2)cc1
HCT-15 colon
  growth: 80.3%
HT29 colon
  growth: 90.9%
SNB-75 CNS
  growth: 97.5%
SNB-19 CNS
  growth: 97.5%
U251 CNS
  growth: 93%
PC-3 prostate
  growth: 70.7%
SK-MEL-5 melanoma
  growth: 89%
UACC-62 melanoma
  growth: 90.2%
LOX IMVI melanoma
  growth: 59.2%

## CC(=O)c1c(C)nc2ccccc2c1/C=C/c1ccc(F)cc1
HCT-15 colon
  growth: 84.8%
HT29 colon
  growth: 90.7%
SNB-75 CNS
  growth: 82.4%
SNB-19 CNS
  growth: 93%
U251 CNS
  growth: 86.7%
PC-3 prostate
  growth: 79.1%
SK-MEL-5 melanoma
  growth: 69.5%
UACC-62 melanoma
  growth: 74.9%
LOX IMVI melanoma
  growth: 81.4%
